Test results reported in PubChem BioAssay.
Measured potencies and affinities stand elsewhere. Values without a mark were called inactive.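 Rule for the calls: active = fitted dose curve reaches 40% lysis signal rise at or below the highest valid concentration tested for that sample; inconclusive = flat fit between 30% and 70%, or poor curve fit; inactive = signal falls, stays flat within 30%, or no crossing.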

Assay: C. neoformans lysis by adenylate kinase leakage – AK release luminescence, cherry-picks, dose response (AID 687000);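 note: luminescent detection of adenylate kinase leaking from lysed yeast; 0% = median neutral control signal and 100% = double that signal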
Settings: 4 h, 100% = twice the neutral-control signal; series mostly up to 15 µM; lysis activity: at the top concentration

Row | SMILES | lysis activity
1 | Cc1cc(C(=O)Nc2cccc3c2O[C@@H](CN(C)S(=O)(=O)c2ccccc2)[C@@H](C)CN([C@@H](C)CO)C3=O)n(C)n1 | 1.55%
2 | COc1cccc(S(=O)(=O)Nc2ccc3c(c2)OC[C@@H](C)NC[C@H](C)[C@@H](OC)CN(C)C3=O)c1 | -1.17%
3 | CCC(=O)N1[C@H](CO)[C@H](c2ccc(-c3ccc(F)cc3)cc2)[C@@H]1CNC(C)=O | 9.12% [at 16 µM]
4 | CC(=O)c1cccc(NC(=S)NC2CCCCCCC2)c1 | 7.51%
5 | Cc1ccccc1S(=O)(=O)N[C@@H]1CC[C@H](CCNS(=O)(=O)c2cccc(F)c2)O[C@H]1CO | 8.31%
6 | CC(C)CC#Cc1cnc2c(c1)C(=O)N([C@@H](C)CO)C[C@H](C)[C@H](CN(C)C(=O)c1ccc3c(c1)OCO3)O2 | -2.21%
7 | Cc1ccc(/C=C2\SC(=S)N(NS(=O)(=O)c3ccc(C)cc3)C2=O)cc1 | -24.5%
8 | O=c1nc(-c2ccccc2)c2ccccc2[nH]1 | -1.1%
9 | O=C(C[C@H]1CC[C@@H]2[C@H](COC[C@H](O)CN2CC2CCOCC2)O1)NCc1ccc(Cl)cc1 | 51.2%
10 | CC(NC(=O)COc1ccccc1C(C)(C)C)c1ccccc1 (centres undefined) | -30.6% [at 23.5 µM]
11 | Cc1cccc(C)c1NC(=O)C1(NC(=O)C2CCC(=O)N2)CCCCC1 (centres undefined) | 7.47%
12 | Cc1ccc(C)c(NC(=O)C2(C)CCN2C(=O)C(C)C)c1 (centres undefined) | -5.27%
13 | CCOC(=O)CNC(=O)CSc1ncnc2c1cnn2-c1ccc(Cl)cc1 | -14.4%
14 | Cc1cc(OCC(=O)N(C)Cc2ccccc2)cc(C)c1Cl | -22%
15 | COc1cccc(NC(=O)CN2CCN(S(=O)(=O)c3ccc(C(C)C)cc3)CC2)c1 | -3.04%
16 | C[C@@H]1CN([C@H](C)CO)C(=O)c2ccccc2-c2ccccc2CO[C@H]1CN(C)S(=O)(=O)c1cccc(C#N)c1 | -6.5%
17 | CC(NC1CCCC1)C(=O)Nc1ccccc1-c1ccccc1 (centres undefined) | 2.13%
18 | CCC(=O)N1CCC1(C)C(=O)Nc1ccc(C)c(C)c1 (centres undefined) | -17.3%
19 | CO[C@H]1CN(C)C(=O)c2ccc(NC(=O)NC(C)C)cc2OC[C@@H](C)NC[C@H]1C | 11.2%
20 | Cc1ccc(S(=O)(=O)N[C@H]2CC[C@H](CC(=O)NCc3ccccc3F)O[C@H]2CO)cc1 | -9.46%

Row | SMILES | lysis activity
21 | Cc1cc(OCC(=O)NC(C)c2ccccc2)ccc1[N+](=O)[O-] (centres undefined) | -0.041%
22 | C[C@H]1CN([C@@H](C)CO)C(=O)Cc2cc(NC(=O)C3CC3)ccc2O[C@@H]1CN(C)C(=O)Nc1cccc2ccccc12 | -6.07%
23 | CCCN1C(=O)C(O)(C2CC(=O)CC(C)(C)O2)c2ccccc21 (centres undefined) | 7.78%
24 | Cc1ccc2c(C)c(C(=O)N3CCN(Cc4ccccn4)CC3)oc2c1C | -21.7%
25 | CCCC[C@@H]1CNC(=S)N1CCc1cccc(F)c1 | 20.1%
26 | CCOC(=O)CNC(=O)CSc1ncnc2c1cnn2-c1ccccc1 | 2.25%
27 | Cc1ccccc1OCC(=O)NC(C)c1ccccc1 (centres undefined) | -8.6%
28 | C/C=C/c1ccc([C@@H]2[C@@H](CNC(=O)C3CCC3)N(C(=O)NCCC)[C@H]2CO)cc1 | -1.11%
29 | C[C@H](NC(=O)C[C@H]1CC[C@@H](NC(=O)Cc2ccccn2)[C@@H](CO)O1)c1ccccc1 | 4.58%
30 | O=C1CCC(C(=O)Nc2ccc([N+](=O)[O-])cc2)N1 (centres undefined) | -3.3%
31 | COCC#Cc1cnc2c(c1)C(=O)N([C@@H](C)CO)C[C@H](C)[C@H](CN(C)C(=O)Nc1ccc(OC)cc1)O2 | 7.17%
32 | Cc1ccc(C(=O)n2nnc3ccccc32)cc1[N+](=O)[O-] | 8.02%
33 | O=C(COc1ccccc1)NCc1ccccc1 | -1.66%
34 | O=C(CCCNC(=O)c1ccc(Cl)cc1)Nc1nccs1 | -12.1%
35 | CC(C)NC(=O)Nc1ccc2c(c1)C(=O)N([C@H](C)CO)C[C@H](C)[C@H](CN(C)Cc1ccncc1)OCCCC[C@H](C)O2 | 46.6%
36 | COc1cccc(S(=O)(=O)Nc2ccc3c(c2)[C@H]2C[C@@H](CC(=O)NC4CCCCC4)O[C@@H](CO)[C@H]2O3)c1 | 37.8%
37 | Fc1ccc(CNC(=S)NCc2cccc(Cl)c2)cc1 | -2.97%
38 | CCOC(=O)CNC(=O)CSc1ncnc2c1cnn2-c1ccc(C)cc1 | -16.2%
39 | C[C@H](CO)N1C[C@H](C)[C@H](CN(C)CC2CCCCC2)Oc2c(NS(C)(=O)=O)cccc2C1=O | 10.1%
